# GLA inh pH 4.5: alpha-galactosidase A (human) inhibition, pH 4.5 | purified enzyme, 4-MU-alpha-Gal fluorescence, pH 4.5 | activity change, negative = inhibition, % at 105 µM | 230,000 tested, under 10 active | AID 1467
# ALDH1A1 block: ALDH1A1 (human) enzyme inhibition; Potency, µM (titrated, usually from 75.3 µM), most hits filed as inhibitors; AID 1030; 7.3% of 220,000 active; P00352; Purified ALDH1A1, NADH fluorescence, propionaldehyde substrate; active = well fitted inhibition curve with a large enough effect, not every such curve was filed as active; inconclusive = small, poorly fitted or top-dose-only effect, or another doubt; inactive = no such curve, though single readings can be large or run the other way
# Target sequence (P00352 whole entry, looked up): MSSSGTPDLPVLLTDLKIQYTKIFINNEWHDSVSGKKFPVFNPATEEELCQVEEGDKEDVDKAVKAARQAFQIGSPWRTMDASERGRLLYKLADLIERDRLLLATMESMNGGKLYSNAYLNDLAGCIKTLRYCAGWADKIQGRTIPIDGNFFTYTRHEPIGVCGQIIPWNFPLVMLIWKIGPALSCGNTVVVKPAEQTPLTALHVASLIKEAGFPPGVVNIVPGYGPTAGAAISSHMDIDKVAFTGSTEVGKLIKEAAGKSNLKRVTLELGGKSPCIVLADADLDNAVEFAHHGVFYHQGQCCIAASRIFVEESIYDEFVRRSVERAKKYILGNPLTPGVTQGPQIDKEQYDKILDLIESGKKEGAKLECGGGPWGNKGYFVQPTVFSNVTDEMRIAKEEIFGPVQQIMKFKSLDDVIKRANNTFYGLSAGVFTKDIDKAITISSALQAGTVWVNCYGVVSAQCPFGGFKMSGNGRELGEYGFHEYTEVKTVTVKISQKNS
# HPGD inh: HPGD (human) dehydrogenase inhibition; 4.3% of 150,000 active; Potency, µM, most hits filed as inhibitors; AID 894; purified HPGD, NADH fluorescence kinetic, PGE2 substrate; P15428; active = well fitted inhibition curve with a large enough effect, not every such curve was filed as active; inconclusive = small, poorly fitted or top-dose-only effect, or another doubt; inactive = no such curve, though single readings can be large or run the other way
#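 NADH formation kinetics: reaction with 30 uM PGE2 and 1 mM NAD+ (final), 20 nM enzyme, Tris-HCl pH 8 with Tween 20, after 15 min compound preincubation at room temperature. Fluorescence change, last versus first of five reads.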
# GLA spleen mod: inhibitors or activators of human alpha-galactosidase in spleen homogenate; P06280; human spleen homogenate, 4MU-alpha-Gal fluorescence, 40 min; Potency, µM (titrated, usually from 80 µM), most hits filed as inhibitors; 0.008% of 240,000 active; AID 2107
#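 qHTS titration in buffer at pH 5.0. Alpha-galactosidase activity in spleen homogenate was measured via 4-methylumbelliferone release from 1 mM fluorogenic substrate after 40 min at 37C and a pH 10 stop. AC50 came from Hill fits of control-normalized data.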
# 12-hLO inh: inhibitors of human 12-lipoxygenase (ALOX12); AID 1452; Potency, µM (top dose mostly 57.1 µM), usual class: inhibitors; 0.12% of 150,000 active; P18054; purified 12-hLO, xylenol orange hydroperoxide absorbance; note: nearly all actives have a fitted effect of over 55% in size
#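 Purified human 12hLO (150 nM final) was preincubated with compounds for 15 min at room temperature in 25 mM Hepes pH 7.0, 0.01% Triton X-100, then reacted with 40 uM arachidonic acid for 30 min. Hydroperoxide was detected with ferrous iron/xylenol orange.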
# PNC assembly inh: perinucleolar compartment assembly inhibition. PC3M PTB-GFP, PNC prevalence imaging, 16 h; hits give low values. activity change (PNC), negative = inhibition, % at 10 µM. 3.1% of 140,000 active. AID 2417;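 active = readout at or below -70, meaning at least 70% loss of cells showing the perinucleolar compartment, a nuclear body marking cancer cells; inconclusive = readout between -30 and a set limit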
#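 Compounds are pinned in duplicate onto adhered PC3M cells stably expressing GFP-tagged PTB and incubated 16 h at 37 C. Cells are then fixed, nuclei stained with Hoechst, and PNC-positive cells counted.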
# A number is an active result; - = inactive; ? = inconclusive; . = no result shown; [ ] = remark or other dose. This is a sample that favours compounds with a hit; in the whole collection about 10% have one here. Unless noted, calls come from the whole dose curve; as a rule, active = well fitted curve in the direction sought with a large enough effect; inconclusive = small, poorly fitted or top-dose-only effect, or another doubt; inactive = no such curve, though single readings can be large; an effect the other way counts as inactive or inconclusive.
SMILES,GLA inh pH 4.5,ALDH1A1 block,HPGD inh,GLA spleen mod,12-hLO inh,PNC assembly inh
c1ccc(-c2cnc(-c3ccccc3)nc2)cc1,-,-,-,-,-,-
CCOC(=O)COc1ccc(C(=O)c2ccccc2)c(O)c1,-,-,16µM,-,-,-
Cc1cccc(OCC(=O)Nc2ccc(N3CCCC3)cc2)c1C,-,13µM,-,-,-,-
CC(=O)N1CCC(N(CCN2CCOCC2)C(=S)Nc2cc(C)cc(C)c2)CC1,-,-,.,-,.,.
O=C(CN1CCN(S(=O)(=O)c2ccc(Br)cc2)CC1)N/N=C/c1cccnc1,-,-,-,-,-,-90
CCC1CCCCN1C(=O)CSc1nnc(-c2ccco2)o1 (stereo not drawn),-,20µM,-,-,-,-
CCOC(=O)c1sc(NC(=O)c2cc(-c3ccccc3)nc3ccccc23)c(C#N)c1C,-,3.2µM,16µM,-,-,-
CCC(CC)C(=O)c1c[nH]c(C(=O)NN)c1,-,7.9µM,.,-,.,.
COc1ccccc1-c1cncnc1-n1ccnc1,-,-,?,-,-,.
CCOC(=O)Nc1ccc(NS(=O)(=O)c2ccc(C)cc2)cc1,-,?,-,-,-,-
Cc1cccc(NC(=S)N(CCCN2CCOCC2)Cc2cn(C)c3ccccc23)c1,-,?,-,-,-,?
CC(C)=CCC/C(C)=C/CO/N=C1/C[C@@H](O)[C@@H](O)[C@@H]2[C@@H]3C(=O)N([C@@H](C)c4ccccc4)C(=O)[C@H]3CC[C@H]12,.,-[13.5 µM],.,-[17.5 µM],.,.
CC1NC(C(=O)O)Cc2c1[nH]c1ccccc21 (stereo not drawn),.,-,.,-,.,.
O=C(c1ccc(Cl)cc1)c1ccc(OCC(=O)N2CCOCC2)cc1,-,?,28µM,-,-,-
CN1CC(c2ccccc2Cl)C2(COc3ccccc3C2=O)C12C(=O)Nc1ccccc12 (stereo not drawn),-,1.4µM,?,-,-,?
Cc1cc(Nc2ccccc2N2CCOCC2)n2ncnc2n1,-,-,17.8µM,-,-,-
O=C(/C=C/c1ccc(S(=O)(=O)N2CCOCC2)cc1)NCc1ccccc1Cl,-,8.9µM,-,-,-,-
NC1=N[C@H](c2ccc(Cl)cc2)N(c2ccc(S(N)(=O)=O)cc2)C(N)=N1,.,-[13.5 µM],-,.,-[11.4 µM],.
O=c1onc2cnc3ccccc3n12,-,?,?,-,?,.
O=C(CSc1nnc(SCc2ccccc2)s1)N/N=C/C=C\c1ccco1,-,18µM,16µM,-,-,-
CC(C)(C)c1ccc(-n2nc(C(N)=O)c(O)cc2=O)cc1,-,-,.,-,.,.
CCOC(=O)C1=CC2(CC)CCCN3CCc4c(n1c1ccccc41)C32 (stereo not drawn),.,-,.,-,.,.
OC1(c2cccnc2)CCN(Cc2nnnn2Cc2ccccc2)CC1,-,16µM,.,-,.,.
CC(C)OC(=O)CSc1nc(Cc2cccs2)nc2ccccc12,-,?,.,-,.,.
c1ccc(CN2CC[C@@H](CNc3ncnc4ccccc34)C2)cc1,.,-[13.5 µM],-,.,-[11.4 µM],.
SMILES,GLA inh pH 4.5,ALDH1A1 block,HPGD inh,GLA spleen mod,12-hLO inh,PNC assembly inh
COc1ccc(-c2nc3cnc(OC)nc3n(Cc3cccc(OC)c3)c2=O)cc1,.,?,?,-,-,.
COc1ccc(NC(=O)/C=C/c2ccccc2)c([N+](=O)[O-])c1,-,-,-,-,-,-82
COc1cc2c(cc1OC)CN(C(=O)CSc1nc3[nH]ncc3c(=O)n1-c1ccccc1)CC2,-,28.2µM,-,-,-,-
Nc1ncnc2c1nc(Br)n2[C@H]1O[C@H]2COP(=O)(O)O[C@H]2[C@@H]1O,-,-,-,-,-,.
CC1CCC2C(=O)OC(CN3C(=O)c4ccccc4C3=O)CN2C1c1ccc(Br)cc1 (stereo not drawn),.,?,.,-[17.5 µM],.,.
O=C(CCCCCN1C(=O)c2ccccc2C1=O)Nc1ccc2c(c1)OCCO2,-,28µM,-,-,-,-
CC(=O)NC1Sc2ccccc2N=C1c1ccccc1 (stereo not drawn),-,25µM,?,-,-,-
CCC(C)NC(=O)c1cnn2c(C)c3c(nc12)CCCC3 (stereo not drawn),-,?,?,-,-,-

# Screening data: PubChem BioAssay, National Center for Advancing Translational Sciences (NCATS)
